# Measurements reported in the supplement of paper PMC6555819.
# Columns and labels:
# Experiment in all cases: PBM binding z-score (relative to random genomic background probes); higher = stronger binding; sequences stand for … in GC…GCGATTGACAGCGTAGAATGAAGG
# [1] = tested on: FXR:RXRa (NR concentration 270 nM, RXRa partner concentration 90 nM)
# Procedure, shortened: (§1)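 Regression normalization was applied to scanned fluorescence from custom Agilent 4×180K protein-binding microarrays. Before scanning, arrays were incubated 1 h with ligand-free nuclear receptor dimers, and binding was detected with antibodies against each partner (one per run). Binding z-scores use the random background probes as reference.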
# [2] = tested on: LXRa:RXRa (NR concentration 270 nM, RXRa partner concentration 90 nM)
# Procedure, shortened: as §1
# [3] = tested on: LXRa homodimer (NR concentration 270 nM)
# Procedure, shortened: as §1
# [4] = tested on: LXRb:RXRa (NR concentration 270 nM, RXRa partner concentration 90 nM)
# Procedure, shortened: as §1
# [5] = tested on: LXRb homodimer (NR concentration 270 nM)
# Procedure, shortened: as §1
# [6] = tested on: PPARa:RXRa (NR concentration 270 nM, RXRa partner concentration 90 nM)
# Procedure, shortened: as §1
# [7] = tested on: PPARg:RXRa (NR concentration 180 nM, RXRa partner concentration 90 nM)
# Procedure, shortened: as §1
# [8] = tested on: PPARg:RXRa 270nM:90nM, anti-RXR (NR concentration 270 nM, RXRa partner concentration 90 nM)
# Procedure, shortened: as §1
# [9] = tested on: PPARg:RXRa 30nM:10nM, anti-RXR (NR concentration 30 nM, RXRa partner concentration 10 nM)
# Procedure, shortened: as §1
# [10] = tested on: PPARg:RXRa 90nM:30nM, anti-RXR (NR concentration 90 nM, RXRa partner concentration 30 nM)
# Procedure, shortened: as §1
# [11] = tested on: PPARg:RXRa DBDmut IVT, anti-RXR (DBD mutation: RXRa K156A/R161A, NR concentration 270 nM, RXRa partner concentration 90 nM)
# Procedure, shortened: as §1
# [12] = tested on: PPARg:RXRa IVT, anti-PPARg (NR concentration 270 nM, RXRa partner concentration 90 nM)
# Procedure, shortened: as §1
# [13] = tested on: PPARg DBDmut:RXRa IVT, anti-PPARg (DBD mutation: PPARg1 K132A/R137A, NR concentration 270 nM, RXRa partner concentration 90 nM)
# Procedure, shortened: as §1
# [14] = tested on: PPARg DBDmut IVT, anti-PPARg (DBD mutation: PPARg1 K132A/R137A, NR concentration 270 nM)
# Procedure, shortened: as §1
# [15] = tested on: PPARg homodimer (NR concentration 180 nM)
# Procedure, shortened: as §1
# [16] = tested on: PXR:RXRa (NR concentration 270 nM, RXRa partner concentration 90 nM)
# Procedure, shortened: as §1
# [17] = tested on: PXR homodimer (NR concentration 270 nM)
# Procedure, shortened: as §1
# [18] = tested on: RARa:RXR (NR concentration 270 nM, RXRa partner concentration 90 nM)
# Procedure, shortened: as §1
# [19] = tested on: RARa homodimer (NR concentration 270 nM)
# Procedure, shortened: as §1
# [20] = tested on: RARb:RXRa (NR concentration 270 nM, RXRa partner concentration 90 nM)
# Procedure, shortened: as §1
Sequence,PBM binding z-score [1],PBM binding z-score [2],PBM binding z-score [3],PBM binding z-score [4],PBM binding z-score [5],PBM binding z-score [6],PBM binding z-score [7],PBM binding z-score [8],PBM binding z-score [9],PBM binding z-score [10],PBM binding z-score [11],PBM binding z-score [12],PBM binding z-score [13],PBM binding z-score [14],PBM binding z-score [15],PBM binding z-score [16],PBM binding z-score [17],PBM binding z-score [18],PBM binding z-score [19],PBM binding z-score [20]
GCTTGTAGATCAAGGTTAATAAAGACTAAGCTAA,-0.0696,2.14,-0.45,0.661,-0.608,1,1.29,2.36,0.581,1.78,1.14,0.996,-0.734,0.456,-0.133,0.16,0.327,0.282,0.0284,0.519
GCTCGGAGGAAAAGGTCAGAGCTTTGTCCGTAGA,2.6,3.37,0.256,2.58,-0.596,3.83,2.82,4.46,1.36,4.22,-0.0327,1.11,-1.39,-0.963,1.55,2.93,-0.551,3.96,0.159,3.95
GCTGCTAGGTCAAGTGATGGTCAGCTAAAGCTCG,4.09,3.01,0.152,1.9,-0.0819,3.57,2.46,3.13,0.591,2.12,4.64,4.05,0.0181,-0.582,1.55,1.43,-0.69,2.5,-0.171,4.11
TAACCTAGGTCATGCGGGCCAGTATAGTGTCGGC,4.19,4.46,1.83,2.55,-0.0591,4.09,4.16,3.58,1.11,2.56,3.49,4.46,0.354,0.297,1.08,1.84,-0.126,2.5,0.00748,3.89
AGTCAAAGTTCACTAGATAACGTAAGATTCAGCT,4.55,4.91,2.72,2.91,1.04,3.97,5.54,5.7,2.23,4.53,0.283,2.53,1.22,1.17,2.06,3.77,3.07,2.89,1.09,4.66
CCTACTAGGTCATGGTCAGCTAATCTACAGTATG,3.8,2.57,0.658,2.06,0.291,4.33,6.76,5.84,3.38,4.97,7.3,7.42,2.12,1.91,2.59,1.5,0.291,2.45,0.932,3.92
GCATATAGGTAATACTAGGTGAAAGTCCGATTGT,0.715,2.49,0.179,0.49,-0.275,2.06,2.22,2.48,1.09,2.43,4.82,4.2,0.862,0.925,0.614,0.155,0.151,1.1,0.695,0.113
ATCTCTAGGTAACCAAGTTCAGAGAATGCCGAAC,0.204,0.722,0.915,0.628,0.739,1.2,0.721,0.986,-0.0566,0.52,3.4,2.88,1.18,0.83,0.879,2.15,1.71,0.548,0.605,1.22
TGTCAAAGTTCAAAGGTAACGTGAGTATCCACAC,6.92,6.79,4.59,4.91,1.54,5.99,8.97,7.93,6.04,7.73,0.486,4.72,1.71,2.12,3.33,5.78,3.67,6.92,0.948,5.15
TCATATAGGTAAAGGTGAAACTCGAACGATATGA,0.837,1.52,-0.0632,1.7,-0.204,3.58,4.46,4.88,4.59,5.12,4.08,4.59,1.59,2.12,1.36,1.13,-0.357,1.76,0.238,2.05
GGAACGAGGGCCAAGTTGATAGCATCTGTCGACG,-0.236,-0.341,-0.454,-0.778,-0.949,0.213,0.734,1.4,0.144,0.913,0.254,-0.0508,-1.09,-0.973,-0.0593,-0.242,-0.456,-0.293,-0.285,0.806
ATCTGTAGGTTAAGGGTCATTCAGGTTGGTTCGC,5.22,5.26,3.63,4.56,1.72,5.72,9.93,9.03,9.65,10.6,3.99,5.75,1.73,1.69,3.99,5.59,3.35,6.53,2.88,3.77
CGAACGAGGGGATGAGTTGATAGCAAATGCCGAT,0.0387,-0.222,-0.351,-0.0303,-0.345,-0.335,0.733,0.0328,-0.38,-0.23,0.602,0.068,0.241,0.151,0.0087,-0.392,0.00406,-0.399,0.243,-0.301
CCGACTGGGGCATAAGTTTACCATAAGCCAGCCC,-0.352,-0.207,-0.448,-0.337,-0.91,0.222,1.66,2.44,0.241,1.74,3.09,2.55,-0.897,-1.31,0.107,-0.336,-0.547,-0.262,-0.566,0.68
CCTTACGGGTCACTCCAGGTTATAGCCTCGGAGT,4.87,7.57,1.87,5.01,0.105,4.56,3.61,3.83,1.17,2.46,2.45,3.8,-1.39,-0.526,1.18,4.66,0.0423,3.43,0.55,3.64
TAGCCTAGGTCATTGGGCCAATATAGTACGCATC,4.69,3.66,1.13,2.95,0.235,4.38,4.57,4.16,1.53,3.46,3.03,4.13,0.385,0.532,1.58,1.83,-0.353,2.69,-0.0412,3.6
CCTATTGGGCCAAAAAGGTCATTGATGCCGATAA,3.69,4.37,2.45,4.04,0.266,4.6,2.25,3.39,0.941,2.81,1.89,2.64,0.177,-0.558,2.26,4.74,2.45,4.98,1.26,3.79
CCTGCTAGGTCAATAGTCAGCTAAAGCAGCTCGC,2.43,1.66,-0.401,0.931,0.148,2.28,2.33,2.95,0.219,1.9,3.97,3.08,-0.361,-0.649,0.586,0.324,-0.908,0.911,-1.08,3.45
CTACCAAGGTGAACAACGTCGTTGATTACTATTC,0.772,0.327,-0.307,0.812,-0.301,1.29,0.69,0.538,-0.133,0.52,2.88,2.23,0.00253,0.341,-0.432,0.189,-0.322,0.739,0.243,1.68
TCGAGTAGGTTAGCCGGGGCATTCAGCCAACATA,0.0762,-0.0841,-0.659,0.0461,-1.01,0.893,-0.0642,0.609,0.847,0.701,1.95,1.45,-0.971,-1.01,-0.00962,0.241,-0.374,0.484,-0.48,0.608
ACTAGCCGGCCAAGGGTCACTCAAGATTAGTCCG,2.41,2.53,0.141,2.59,-0.832,3.81,5.6,5.62,3.35,5.18,-0.188,2.25,-0.122,-1.13,0.922,3,-0.135,3.82,-0.211,3.41
TCTCGTAGATCAGCAGGTTAAGAAAGCTGGCCAA,-0.53,-0.117,-0.522,0.0597,-1.13,0.428,-0.691,1.22,2.41,2.08,1.33,-0.478,-0.653,-0.513,-0.593,-0.00394,-0.361,0.521,-0.998,-0.0596
AGAATGAGGTTATACGTAGTTCAGGGAAGAAAGT,2.23,3.06,0.289,1.93,-0.31,3.55,1.85,2.29,0.654,1.49,3.46,2.53,1.03,0.605,0.814,3.07,0.774,2.66,0.46,1.96
AGAATGAGGTTACCAAAGATTAGGGAAACGCTTG,1.75,4.54,-0.368,1.72,-0.268,3.31,2.43,2.72,1.12,1.93,4.05,3.59,1.65,0.534,0.398,1.15,-0.168,1.88,0.039,2.06
GGAACGAGGGCAAAGTTGATAGCATCTGTCGACG,1.45,0.921,-0.231,1.07,-0.272,4.11,6.65,7.24,5.84,7.47,3.97,4.32,0.506,-0.103,-0.0124,1.14,-0.0271,1.56,-0.075,2.37
ACTATTAGTCGAGACGAGGGCAACCGATAGGTTG,-0.123,-0.246,-0.369,-0.122,-0.111,0.186,0.668,0.119,0.0913,0.381,-0.021,0.553,0.32,-0.276,0.0526,0.376,0.101,0.238,-0.112,0.812
GCGACTGGGGCAAAGCAGGTAACCATAAGGTTGG,-0.15,-0.576,-0.622,-0.339,-0.997,0.96,1.1,1.08,-0.433,0.285,4.21,3.7,-0.574,-0.498,-0.0633,-0.292,-0.741,0.385,-0.971,0.691
AGAACGAGGGCACGCTGAGTTTATAGCAGAGTAG,0.87,1.08,-0.437,0.283,-1.07,2.21,2.19,1.98,0.505,1.43,4.28,3.85,1.13,0.317,0.761,3.96,2.87,1.28,-0.418,2.63
